Read-out in assay [1]: Forkhead box O1 (FOXO1), FOXO1 (gene 2308)
As to the kind of experiment: LTEA_HepaRG_FOXO1: Life Technologies and Expression Analysis (LTEA) Assay for Forkhead box O1 (FOXO1) using HepaRG (AID 2283456). The settings on record: mRNA level, 48 h; actives raise or lower the signal. In a few lines: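 Using one lot of HepaRG hepatic cells kept in 0.5% DMSO, the team applied test chemicals in duplicate, half-log dilutions from 100 uM, for 48 h. Expression, normalised to ACTB/GAPDH/POLR2A, was compared with vehicle in either direction.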

Read-out in assay [2]: growth arrest and DNA damage 45 (GADD45A), GADD45A (gene 1647)
Description: LTEA_HepaRG_GADD45A: Life Technologies and Expression Analysis (LTEA) Assay for growth arrest and DNA damage 45 (GADD45A) using HepaRG (AID 2283458). The settings on record: mRNA level, 48 h; actives raise or lower the signal. In short, it runs like this: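 Transcript induction or loss, quantified by TaqMan qRT-PCR against three housekeeping genes, is the read-out. HepaRG cells received chemicals for 48 h across eight half-log concentrations from 100 uM in 0.5% DMSO; gain and loss fitted relative to DMSO.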

Read-out in assay [3]: Forkhead box O3 (FOXO3), FOXO3 (gene 2309)
Description: LTEA_HepaRG_FOXO3: Life Technologies and Expression Analysis (LTEA) Assay for Forkhead box O3 (FOXO3) using HepaRG (AID 2283459). The settings on record: mRNA level, 48 h; actives raise or lower the signal. In short, it runs like this:
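Gene-expression endpoint: FOXO3 transcript level by qRT-PCR in HepaRG cultures treated 48 h with chemicals up to 100 uM (half-log, 0.5% DMSO vehicle).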

Read-out in assay [4]: ABC Transporter (ABCB1), ABCB1 (gene 5243)
As to the kind of experiment: LTEA_HepaRG_ABCB1: Life Technologies and Expression Analysis (LTEA) Assay for ABC Transporter (ABCB1) using HepaRG (AID 2283460). The settings on record: mRNA level, 48 h; actives raise or lower the signal. In a few lines: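 Human liver HepaRG line treated 48 h with up to 100 uM compound (eight half-log points, 0.5% DMSO); ABCB1 mRNA change fitted bidirectionally against DMSO controls.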

Read-out in assay [5]: growth arrest and DNA damage 45 (GADD45B), GADD45B (gene 4616)
Description: LTEA_HepaRG_GADD45B: Life Technologies and Expression Analysis (LTEA) Assay for growth arrest and DNA damage 45 (GADD45B) using HepaRG (AID 2283461). The settings on record: mRNA level, 48 h; actives raise or lower the signal. In short, it runs like this: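 HepaRG, ~100,000 cells/well, 48 h plating; serum-free induction medium; cpd 100 uM top, half-log x8, 0.5% DMSO, duplicate, 48 h; lysis in RLT, RNA isolation, qRT-PCR; norm ACTB/GAPDH/POLR2A; bidirectional fit vs DMSO.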

Read-out in assay [6]: ABC Transporter (ABCB11), ABCB11 (gene 8647)
As to the kind of experiment: LTEA_HepaRG_ABCB11: Life Technologies and Expression Analysis (LTEA) Assay for ABC Transporter (ABCB11) using HepaRG (AID 2283463). As to conditions: mRNA level, 48 h; actives raise or lower the signal. In a few lines: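 Using HepaRG cultures held in 0.5% DMSO, chemicals were tested at half-log dilutions from 100 uM for 48 h. Induction or suppression of ABCB11 mRNA, normalized to ACTB, GAPDH and POLR2A, was fitted bidirectionally against vehicle.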

Read-out in assay [7]: ABC Transporter (ABCC2), ABCC2 (gene 1244)
Description: LTEA_HepaRG_ABCC2: Life Technologies and Expression Analysis (LTEA) Assay for ABC Transporter (ABCC2) using HepaRG (AID 2283464). As to conditions: mRNA level, 48 h; actives raise or lower the signal. In a few lines: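 HepaRG, 48 h post-plating; serum-free induction medium; cpd 8-pt, 100 uM top, half-log, 0.5% DMSO, duplicate, 48 h. Readout: ABCC2 mRNA by qRT-PCR, norm. ACTB/GAPDH/POLR2A. Bidirectional fit vs DMSO baseline.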

Read-out in assay [8]: Broad substrate specificity ATP-binding cassette transporter ABCG2 (Homo sapiens) (UniProt Q9UNQ0)
As to the kind of experiment: LTEA_HepaRG_ABCG2: Life Technologies and Expression Analysis (LTEA) Assay for ABC Transporter (ABCG2) using HepaRG (AID 2283465). The settings on record: mRNA level, 48 h; actives raise or lower the signal. In short, it runs like this: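 Gene expression of ABCG2 in HepaRG liver cells is quantified by qRT-PCR following 48 h exposure across an eight-point series topping at 100 uM. Values come from bidirectional fitting relative to DMSO vehicle.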

Assay [9] can be described thus: CEETOX_H295R_TESTO: CeeTox H295R High-throughput Steroidogenesis Assay for Testosterone (TESTO) (AID 2283457). As to conditions: actives raise or lower the signal. In short, it runs like this:
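H295R, passage ≤10, 48 h dosing; media extracted with MTBE → HPLC-MS/MS for testosterone; 7-pt standard curve sets LLOQ/ULOQ; bidirectional fit vs DMSO; MTT viability same wells.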

Read-out in assay [10]: ABC Transporter (ABCC3), ABCC3 (gene 8714)
Description: LTEA_HepaRG_ABCC3: Life Technologies and Expression Analysis (LTEA) Assay for ABC Transporter (ABCC3) using HepaRG (AID 2283462). The settings on record: mRNA level, 48 h; actives raise or lower the signal. In short, it runs like this: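 Human HepaRG, 48 h dosing, 8-pt half-log series from 100 uM, 0.5% DMSO vehicle, duplicates. ABCC3 mRNA by TaqMan qRT-PCR, housekeeping-normalized; bidirectional curve fit vs DMSO.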

The structures appear in SMILES notation. The source made the active and inactive calls. The calls were made as follows: active = hit-call score of the fitted dose curve at least 0.9, where 1 is the maximum; inactive = score below 0.9.

Chain of Broad substrate specificity ATP-binding cassette transporter ABCG2 (Homo sapiens) (Q9UNQ0 whole entry, looked up): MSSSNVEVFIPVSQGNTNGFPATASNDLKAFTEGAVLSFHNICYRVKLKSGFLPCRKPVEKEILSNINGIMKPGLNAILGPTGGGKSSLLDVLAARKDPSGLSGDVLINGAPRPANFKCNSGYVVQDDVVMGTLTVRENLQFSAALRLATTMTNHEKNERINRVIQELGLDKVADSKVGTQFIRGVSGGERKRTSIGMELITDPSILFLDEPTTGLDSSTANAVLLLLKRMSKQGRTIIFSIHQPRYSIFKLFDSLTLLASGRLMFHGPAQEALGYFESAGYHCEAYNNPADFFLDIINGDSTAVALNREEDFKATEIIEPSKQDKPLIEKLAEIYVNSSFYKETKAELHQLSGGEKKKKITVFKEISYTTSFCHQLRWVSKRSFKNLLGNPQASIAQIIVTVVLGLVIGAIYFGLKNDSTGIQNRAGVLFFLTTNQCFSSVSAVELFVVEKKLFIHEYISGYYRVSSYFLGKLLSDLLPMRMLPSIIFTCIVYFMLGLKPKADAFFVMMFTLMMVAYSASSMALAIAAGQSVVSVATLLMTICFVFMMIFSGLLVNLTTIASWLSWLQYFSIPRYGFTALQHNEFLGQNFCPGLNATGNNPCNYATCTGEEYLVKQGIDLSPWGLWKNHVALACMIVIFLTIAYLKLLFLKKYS

Usually AC50 stands for the concentration at which the activity in the assay is half-maximal. Take `C[C@]12CC[C@@H]3c4ccc(O)cc4CC[C@H]3[C@@H]1CCC2=O`: the call in assay [1], in assay [2], in assay [3], in assay [5], in assay [6] and in [7] was inactive. Further, the concentration at half-maximal activity (AC50) in assay [4] is 14.4 µM (active); in assay [8], 16.7 µM (active).
For `CC1(C)NC(=O)N(c2ccc([N+](=O)[O-])c(C(F)(F)F)c2)C1=O`, the result in assay [1], in assay [3], in assay [5] and in [7] was inactive. Also, the half-maximal activity concentration (AC50) in assay [2] is 50 µM (active); in [4] it was 50 µM (active); in assay [6] it was 77.1 µM (active); in assay [8], 29.3 µM (active).
In the case of `CCCCOC(=O)c1ccc(O)cc1`, the outcome in assay [1], in assay [9], in [2], in [3], in assay [4] and in [5] was inactive. Moreover, the molecule was classed as inactive in assay [6], in assay [7] and in [8].
With `OCCO`, the call in assay [1], in assay [2], in assay [4], in assay [6], in assay [7] and in assay [8] was inactive. Besides, the AC50 in [3] is 12.7 µM (active).
Regarding `CCCCCCCC[Si](OCC)(OCC)OCC`, the result in assay [1], in [2], in assay [3], in assay [4], in assay [6] and in assay [7] was inactive. Further, the outcome in [8] was inactive.
With `O=CCCCC=O`, the outcome in assay [1], in assay [2], in [3], in [4], in [6] and in [7] was inactive. For the same molecule, the outcome in [8] was inactive.
In the case of `CCCCCCCCCCCCO`, the outcome in assay [1], in assay [2], in assay [3], in assay [4], in assay [10] and in assay [6] was inactive. Further, the call in [7] and in assay [8] was inactive.
Consider `CCCCCCCCCCCC[N+](C)(C)C`, for which the call in assay [1], in [3] and in assay [4] was inactive. Also, the AC50 in assay [2] was 74.9 µM (active); in assay [5], 84.1 µM (active); in assay [6] it was 73.9 µM (active); in assay [7], 50 µM (active); in [8] it was 67.5 µM (active).
Consider `Cc1ccc2oc(CN(Cc3ccccc3)C(=O)Nc3c(F)cc(F)cc3F)c(-c3ccc(Cl)cc3)c2c1`, for which the call in [1], in assay [3], in assay [10] and in assay [6] was inactive. The half-maximal activity concentration (AC50) in assay [2] was 8.78 µM (active); in assay [4], 19.7 µM (active); in assay [7] it was 13.7 µM (active); in [8], 17.6 µM (active).
In the case of `CCN(Cc1cccnc1)C(=O)c1cccc(Cl)c1[C@]1(C)C(=O)N(Cc2ccc(OC)cc2OC)c2ccc(Cl)cc21`, the molecule was called inactive in assay [1], in assay [4], in assay [10] and in assay [7]. The concentration at half-maximal activity (AC50) in [2] is 18.1 µM (active); in assay [3], 8.39 µM (active); in [6], 23.6 µM (active); in [8], 6.56 µM (active).
`CC(=O)N1CCN(c2ccc(OC[C@H]3CO[C@](Cn4ccnc4)(c4ccc(Cl)cc4Cl)O3)cc2)CC1`: the AC50 in assay [1] was 33.4 µM (active); in [2] it was 12.5 µM (active); in [3], 77.6 µM (active); in [7], 31.1 µM (active); in assay [8] it was 4.05 µM (active). The call in [5] was inactive.
`CC(C)(C)c1cc(/C=C2\SC(N)=NC2=O)cc(C(C)(C)C)c1O`: the molecule was classed as inactive in assay [1], in [2], in [3], in assay [4] and in assay [8]. Besides, the concentration at half-maximal activity (AC50) in [10] was 50 µM (active); in assay [6], 24.6 µM (active); in assay [7], 27.6 µM (active).
`CC(O)CC(C)(C)O` (configuration not stated): the result in [1], in [2], in [3], in [4], in [10] and in [6] was inactive. The call in assay [7] and in assay [8] was inactive.
As to `CN1C(=O)N(c2ccccc2Br)Cc2cnc(Nc3ccc4c(c3)OCC(CO)O4)nc21` (configuration not stated), the AC50 in assay [1] was 39.2 µM (active); in assay [2], 0.0221 µM (active); in assay [4] it was 89.9 µM (active); in assay [6] it was 80.3 µM (active); in [7] it was 77.1 µM (active). The molecule was classed as inactive in [3] and in assay [8].
In the case of `Cc1cn([C@H]2C[C@H](N=[N+]=[N-])[C@@H](CO)O2)c(=O)[nH]c1=O`, the result in [1], in [2], in assay [3], in assay [4], in [6] and in assay [7] was inactive. Besides, in assay [8], the molecule was classed as inactive.
Turning to `COc1cccc([C@H](O)C2CCN(CCc3ccc(F)cc3)CC2)c1OC`, the result in assay [1], in assay [2], in [3], in [4], in [7] and in [8] was inactive. The AC50 in [6] was 26.6 µM (active).
With `CN(C)c1ccc(C(=C2C=CC(=[N+](C)C)C=C2)c2ccc(N(C)C)cc2)cc1`, the AC50 in assay [1] is 10.1 µM (active); in assay [2] it was 50 µM (active); in [3], 17.4 µM (active); in assay [4], 12.9 µM (active); in assay [6], 3.65 µM (active); in assay [7], 18.8 µM (active). Further, in assay [8], the molecule was called inactive.
As for `O=C(O)c1ccccc1C(=O)OCc1ccccc1`, the molecule was called inactive in assay [1], in [2], in [3], in assay [4], in assay [10] and in assay [6]. The call in assay [7] and in assay [8] was inactive.
As for `Clc1ccccc1C(c1ccccc1)(c1ccccc1)n1ccnc1`, the outcome in [1], in assay [2], in assay [3] and in [7] was inactive. Moreover, the AC50 was 15.8 µM (active) in assay [4], 78.3 µM (active) in assay [10], 28.6 µM (active) in [6] and 37.5 µM (active) in [8].
Take `CCCCOC(=O)CC(CC(=O)OCCCC)(OC(C)=O)C(=O)OCCCC`: the call in assay [1], in [2], in assay [3], in assay [4], in [10] and in assay [6] was inactive. Also, the result in assay [7] and in assay [8] was inactive.

Values taken from PubChem BioAssay (EPA / NIEHS).
